KLK7 zymogen act – activators of human kallikrein-7 zymogen; purified proKLK7, EDANS-DABCYL substrate fluorescence; 100% is mature enzyme control, 0% vehicle; activation, % at 7 µM; 370,000 compounds, 0.9% hits;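 active means activation above the mean of all tested compounds plus 3 SD, computed per campaign excluding outliers beyond control limits, cut at about 13% in these data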
ADAM10 inh – inhibits human ADAM10. O14672. recombinant ADAM10, EDANS/DABCYL FRET peptide cleavage, 3 h. inhibition, % at 7 µM. 370,000 compounds, 0.62% hits. AID 720582;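 active means inhibition above a per-campaign cutoff equal to the mean of compounds falling between control-based bounds plus 3 SD, cut at about 20% in these data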;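 further: 0% = DMSO wells while the 100% control is not disclosed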
Target sequence (O14672 214-748 limits assumed): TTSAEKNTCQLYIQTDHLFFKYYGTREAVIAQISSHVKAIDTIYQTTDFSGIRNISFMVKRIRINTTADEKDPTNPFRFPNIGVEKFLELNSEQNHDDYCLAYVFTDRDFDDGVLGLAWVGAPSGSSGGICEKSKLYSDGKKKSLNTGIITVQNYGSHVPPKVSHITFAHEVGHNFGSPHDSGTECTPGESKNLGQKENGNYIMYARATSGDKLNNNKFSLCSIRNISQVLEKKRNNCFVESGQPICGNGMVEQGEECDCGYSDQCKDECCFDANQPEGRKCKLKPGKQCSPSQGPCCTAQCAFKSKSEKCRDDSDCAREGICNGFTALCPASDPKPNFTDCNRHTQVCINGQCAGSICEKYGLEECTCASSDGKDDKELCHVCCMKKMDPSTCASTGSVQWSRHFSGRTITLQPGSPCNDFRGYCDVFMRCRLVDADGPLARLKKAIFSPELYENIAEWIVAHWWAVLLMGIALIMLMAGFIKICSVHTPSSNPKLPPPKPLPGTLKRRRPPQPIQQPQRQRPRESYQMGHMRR
V-ATPase pHluor – yeast V-ATPase proton transport regulation by pHLuorin | 350,000 compounds, 0.37% hits | S. cerevisiae, pHLuorin cytosolic pH fluorescence | response, % at 10 µM; in the data active means response mostly above about 7.3%, no sharp cut-off; inactive means mostly below about 5.4%; further: actives read high
ADAM17 inh – ADAM17 inhibition, QFRET primary screen; P78536; recombinant ADAM17, EDANS/DABCYL FRET peptide cleavage; inhibition, % at 6.95 µM; 370,000 compounds, 0.83% hits;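 active means inhibition above the mean of compounds lying between control limits plus 3 SD, set per campaign, cut at about 8.5% in these data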;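 further: 0% = DMSO-only wells as the low control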
ADAM10 counter – counter-screen for ADAM17 exosite inhibitors: inhibitors of human ADAM10; 2,900 compounds, 47% hits; inhibition, % at 6.95 µM; AID 743256; recombinant ADAM10, EDANS/DABCYL FRET peptide cleavage, 3 h; shares compounds with ADAM17 inh;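 active means mean inhibition over the triplicate runs exceeds the activity threshold set in the earlier primary screen, cut at about 20% in these data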;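 further: 0% = DMSO wells and 100% = marimastat wells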
ADAM17 confirm – human ADAM17 inhibition, confirmation; 2,900 compounds, 65% hits; shares compounds with ADAM17 inh; inhibition, % at 6.95 µM; AID 743257; recombinant ADAM17, EDANS/DABCYL QFRET peptide cleavage;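 active means mean inhibition across replicates above the hit cutoff set in the primary screen, cut at about 8.5% in these data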;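 further: 0% = DMSO wells and 100% = marimastat wells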
Numbers without * were called inactive; · = not tested or not shown. Shown are actives, neighbours in structure and some others; about 2.3% of the full set was active somewhere.

SMILES | KLK7 zymogen act | ADAM10 inh | V-ATPase pHluor | ADAM17 inh | ADAM10 counter | ADAM17 confirm
CCC(C)N(C(=O)Cn1nc(Cc2ccncc2)c2ccccc2c1=O)C(C)CC (stereo not given) | 1 | -4 | · | -1 | · | ·
CC(=O)O[C@@H]1C=C[C@@H](C#Cc2ccc(C(C)(C)C)cc2)O[C@@H]1COC(=O)Nc1ccccc1 | 0 | 13 | · | 13* | 29* | 13*
CC(C)(C)c1ccc(OCCC(=O)OCC(=O)NC(=O)NC2CCCC2)cc1 | 0 | 19 | 2 | 17* | 28* | 13*
N#Cc1cccc(NC(=O)c2cc(C3CCCCN3S(=O)(=O)c3ccccc3)on2)c1 (stereo not given) | -1 | 14 | · | 12* | 18 | 12*
COC(=O)[C@]12C[C@H](CC(=O)NCc3ccccc3)C(=O)N(Cc3ccccc3)C1=C[C@H](C(C)(C)C)O[C@@H]2C | 0 | 4 | · | 3 | · | ·
CCCn1c(C)cc(/C=C(\C#N)C(=O)OCC(=O)Nc2ccc(OC)c(Cl)c2)c1C | -4 | -3 | 10 | -4 | · | ·
COc1ccc([C@@]23CCN=C2c2[nH]c4ccccc4c2CCN3)c(N)c1 | · | -11 | · | -8 | · | ·
CN(C(=O)COC(=O)COc1ccc(N(C)S(=O)(=O)c2ccc(Cl)cc2)cc1)c1ccccc1 | 1 | 16 | 1 | 18* | 18 | 6
CC1CC(C)CN(S(=O)(=O)c2ccc(NC(=O)CN3C(=O)NC(C)(c4ccccc4)C3=O)cc2)C1 (stereo not given) | 0 | 17 | -2 | 10.0* | 21* | 12*
CC(C)NC(=O)c1cc(C2CCCCN2S(=O)(=O)c2ccc(C#N)cc2)on1 (stereo not given) | 0 | -8 | · | -6 | · | ·
CC(C)(C)c1ccc(S(=O)(=O)N2CCCC(C(=O)N3CCN(Cc4ccccc4)CC3)C2)cc1 (stereo not given) | 0 | 19 | · | 3 | · | ·
O=C(NC(=S)NNC(=O)c1cc2ccccc2cc1O)c1ccco1 | 1 | 17 | 3 | 9.3* | 4 | 6
CC1(C)Cc2c(c(=S)nc(-c3ccccc3)n2CCN2CCOCC2)CO1 | -1 | 2 | -4 | 8.7* | 3 | 6
N#CCC[C@@H]1CC[C@]2(CCCN(Cc3ccccc3)C2)O1 | 0 | 1 | · | 0 | · | ·
Cc1ccc(O)c(C(C)c2c[nH]c3ccccc23)c1 (stereo not given) | 0 | 5 | · | 2 | · | ·
CC(C=NN=C1C(=O)Nc2ccccc21)=Cc1ccccc1 | 0 | -6 | · | -5 | · | ·
COc1ccc(Br)cc1/C=C/C(=O)Nc1c(C)cccc1C | 1 | -7 | -3 | 9.8* | -16 | -1
Brc1ccccc1C1Cc2nnccc2CN1 (stereo not given) | 1 | -6 | · | -1 | · | ·
CCOC(=O)c1cnc2ccc(Br)cc2c1NCC(C)O (stereo not given) | 1 | 7 | -4 | 10* | -6 | 1
Cc1cccc(NC(=O)CSc2nnc(SCc3ccc(Cl)cc3)s2)c1 | 1 | 12 | · | 8.8* | 15 | 12*
CC(COc1ccc(OC(F)(F)F)cc1)CN1CCC(C(O)(c2ccccc2)c2ccccc2)CC1 (stereo not given) | 1 | 12 | · | 8 | · | ·
O=C(c1ccco1)N1CCN(c2nc(C3CC3)nc3c2nnn3Cc2ccccc2Cl)CC1 | 1 | 13 | 1 | 11* | 19 | 8
COc1ccc(S(=O)(=O)Nc2ccc3c(c2)CC(=O)N([C@@H](C)CO)C[C@H](C)[C@@H](CN(C)S(=O)(=O)c2ccc(F)cc2)O3)cc1 | 0 | 14 | -2 | 10* | 8 | 3
COc1ccc(NC(=O)N(C)C[C@@H]2OCCCC[C@@H](C)Oc3ccc(NS(C)(=O)=O)cc3C(=O)N([C@H](C)CO)C[C@@H]2C)cc1 | 1 | -7 | · | 1 | · | ·
Cn1c(=O)c(=O)n(C)c2cc(S(=O)(=O)N3CCN(Cc4ccc(F)cc4)CC3)ccc21 | 0 | -2 | · | 4 | · | ·
SMILES | KLK7 zymogen act | ADAM10 inh | V-ATPase pHluor | ADAM17 inh | ADAM10 counter | ADAM17 confirm
C[C@H](CO)N1C[C@H](C)[C@@H](CN(C)S(=O)(=O)c2cccs2)Oc2ccc(NC(=O)Nc3ccc(C(F)(F)F)cc3)cc2C1=O | 1 | 29* | -1 | 8.7* | 40* | 23*
Cc1cccc(C)c1NC(=O)C1(C)CSCC(=O)N1CCc1c[nH]c2ccccc12 (stereo not given) | 0 | -5 | · | 11* | 1 | 4
COc1ccc(-c2noc(CCC(=O)N3CCN(c4cccc(C)c4C)CC3)n2)cc1 | 1 | 9 | -1 | 9.3* | 27* | 16*
COCCn1c(-c2ccccc2)nc(=S)c2c1CC(C)(C)OC2 | 0 | 8 | 0 | 5 | · | ·
C[C@@H]1CCN(C2CC2)S(=O)(=O)c2ccc(N3CCC[C@H]3C)cc2O1 | 0 | -6 | · | -5 | · | ·
CC(=O)NS(=O)(=O)c1ccc(NC(=O)C(Sc2ccccc2)c2ccccc2)cc1 (stereo not given) | -1 | 4 | -1 | 3 | · | ·
Cc1cccc(C)c1NC(=O)C1(C)CSCC(=O)N1CCc1ccccc1F (stereo not given) | 1 | -2 | · | 2 | · | ·
CC(C)CCCCCCNC(=S)Nc1ccc(S(=O)(=O)N2CCOCC2)cc1 | 0 | 16 | -5 | 9.0* | 47* | 23*
C[C@H](CO)N1C[C@H](C)[C@@H](CN(C)S(=O)(=O)c2ccc(F)cc2)Oc2ccc(NC(=O)Nc3ccccc3)cc2C1=O | 1 | 11 | -1 | 6 | · | ·
CCCN1CCCCC(NC(C)=O)C1=O (stereo not given) | 0 | -13 | · | -5 | · | ·
CCN(CCNC(=O)Nc1ccc(Cl)cc1)c1ccccc1 | 1 | 16 | -1 | 9.8* | 37* | 19*
C[C@@H]1CCCCO[C@@H](CN(C)Cc2ccc(Cl)c(Cl)c2)[C@@H](C)CN([C@H](C)CO)C(=O)c2cc(NC(=O)CCC(F)(F)F)ccc2O1 | 1 | 1 | 4 | 9.2* | 43* | 22*
CN1C(c2ccccc2)CC2CN(c3ccccc3)C(=O)C21 (stereo not given) | -1 | -1 | · | -1 | · | ·
CC1(c2ccccc2)NC(=O)N(CC(=O)Nc2ccc(S(N)(=O)=O)cc2)C1=O (stereo not given) | -1 | 1 | -1 | -2 | · | ·
COC(=O)[C@@H]1C[C@H]2CC[C@H](O)C[C@H]2N1Cc1ccccc1OC(=O)c1cccs1 | 0 | 3 | 1 | 11* | -5 | 0
Cc1cccc(COC[C@H](Cc2ccccc2)N2CCN(C(=O)c3ccc(Cl)c(Cl)c3)CCC2=O)c1 | 1 | 9 | · | 3 | · | ·
COCC(=O)N(C)[C@H]1C[C@H]2c3[nH]c4cccc(-c5cccc(F)c5)c4c3CCN2C(=O)[C@H]1[C@H](C)O | 0 | -193 | · | -59 | · | ·
CCOc1ccc(-c2c(C(=O)N/N=C/C3CC=CCC3)nnn2-c2nonc2N)cc1 (stereo not given) | 0 | 7 | -2 | 9.6* | 4 | 7

Screening results deposited in PubChem by several laboratories.
